Compound activity deposited in PubChem BioAssay by several laboratories.
tim23-1 inh: growth inhibitors of tim23-1 mutant yeast. inhibition, % at 20 µM. S. cerevisiae tim23-1 growth, BacTiter-Glo luminescence, 24 h. 330,000 compounds, 1.3% hits. AID 463212;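 active means growth inhibition of the mutant yeast at or above 50%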;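 further: temperature-sensitive mutant grown at 25 °C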
SKKanGAS inh: inhibitors of SKKanGAS S. pyogenes growth in kanamycin (SK-promoter or general growth effect) | BacTiter-Glo, 6 h | inhibition, % at 7.5 µM | 300,000 compounds, 1.3% hits | AID 1662;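 active means mean replicate score, as percent of positive control median, at least 50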;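 further: strain carries kanamycin resistance gene driven by streptokinase promoter and grows in 40 µg/ml kanamycin; loss of luminescence reflects streptokinase promoter inhibition or plain growth inhibition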
tim10-1 inh: growth inhibitors of tim10-1 mutant yeast; inhibition, % at 20 µM; AID 463190; 330,000 compounds, 2.2% hits; S. cerevisiae tim10-1 ts strain growth, BacTiter-Glo, 24 h;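 active means inhibition of at least 40%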;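 further: mutant grown at 25 °C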
PfHsp90 set2: inhibits growth of yeast expressing Plasmodium falciparum Hsp90; S. cerevisiae expressing PfHsp90, BacTiter-Glo ATP, 48 h; yeast lacking PDR1 and PDR3 efflux regulators; inhibition, % at 9.4 µM; 310,000 compounds, 0.32% hits;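 active means every replicate shows inhibition above about 80%, whatever the replicate mean, limit read from the data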
TIM10 inh: inhibits growth of TIM10 yeast strain | inhibition, % at 10 µM | 330,000 compounds, 1.4% hits | AID 463195 | S. cerevisiae TIM10 strain growth, BacTiter-Glo luminescence, 24 h;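 active means inhibition of 40% or more at the single tested concentration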;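 further: wild-type TIM10 isogenic control strain grown at permissive 25 °C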
tim23-1 confirm: confirmation of tim23-1 mutant yeast growth inhibitors; shares compounds with tim23-1 inh; S. cerevisiae tim23-1 growth, BacTiter-Glo luminescence, 24 h; inhibition, % at 20 µM; 4,400 compounds, 83% hits; AID 463218;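 active means inhibition above about 39% in either of two replicate wells at 20 µM, limit read from the data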;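 further: temperature-sensitive tim23-1 mutant grown at 25 °C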
Numbers stand for hits; – = inactive; ? = inconclusive; · = no result shown. The list is not random: actives were taken first. Their share in the collection is about 4.4%.

SMILES	tim23-1 inh	SKKanGAS inh	tim10-1 inh	PfHsp90 set2	TIM10 inh	tim23-1 confirm
COC(=O)N/N=C/c1ccccc1OCCOc1ccc(OC)cc1	51	–	–	–	–	48
CS(=O)(=O)N1CCN(CC(=O)NC2CCCCC2)CC1	–	–	–	–	–	·
CC(C)(C)c1csc(NC(=O)C2COc3ccccc3O2)n1 (stereo unspecified)	–	–	–	–	–	·
Cc1ccc(N=N/C(=C\O)C(=O)c2ccncc2)cc1	71	–	–	–	–	64
CN1CCN(C(c2ccc(Br)cc2)c2cc(Cl)c3cccnc3c2O)CC1 (stereo unspecified)	66	69	–	107	–	77
Cc1ncc(CO)c(/C=N/NC(=S)Nc2cccc(Cl)c2)c1O	–	–	–	–	–	·
CCOc1ccc(NC(=O)c2ccccc2C(=O)c2ccccc2)cc1OCC	–	–	–	–	–	·
O=C(CN1CCCCC1)Nc1nnc(-c2ccccc2)s1	–	–	–	·	–	·
C=CCc1cccc(/C=N/NC(=O)CNc2cccc3ccccc23)c1O	57.1	–	–	–	–	72.7
O=C(O)c1ccc2c(c1)C1C=CCC1C(c1cc3c(cc1Br)OCO3)N2 (stereo unspecified)	–	–	–	–	–	·
COc1ccc(NS(=O)(=O)c2ccc(N3CCCC3)c(NC(=S)Nc3cccc(S(=O)(=O)N(C)C)c3)c2)cc1	51.8	–	–	·	–	77.8
NC1=C(Br)C(=O)c2ccccc2C1=O	56	–	–	–	–	52
CCCC(=O)OCC(=O)Nc1ccc([N+](=O)[O-])cc1C#N	–	–	–	–	–	·
O=c1c(-c2ccccc2)c1-c1ccccc1	57.9	–	–	·	–	–
Cn1c(C=O)c(-c2ccc3cc[nH]c3c2)c2ccccc21	64	·	–	–	–	55
O=C(CC(=O)c1cc(Cl)ccc1O)c1ccccc1	55	111	–	–	–	65
Cc1ccc2[nH]cc(C(=O)CCl)c2c1	58	–	–	–	–	66
Cc1c(Cl)cccc1NCC(=O)Nc1ccc(Cl)cc1F	54	–	–	–	–	42
CCCCOc1ccc(C(=O)NCC(=O)NC2CCN(Cc3ccccc3)CC2)cc1	–	–	–	–	–	·
OCc1ccccc1SSc1ccccc1CO	–	–	–	·	–	·
Cn1c(=O)c2c(SCC(=O)N3CCCC3)nc(CC(C)(C)C)nc2n(C)c1=O	–	–	–	–	–	·
Nc1nc(CN2CCN(c3ccccc3F)CC2)nc(N2CCCc3ccccc32)n1	–	·	–	–	–	·
CCCCN1C(=O)C(C#N)CC2=C1CC(C)(C)CC2=O (stereo unspecified)	·	·	·	–	·	·
Cc1cc(C)c(S(=O)(=O)N2CCN(c3ccccc3)CC2)c(C)c1	–	–	–	–	–	·
CC(C)c1nnc(NC(=O)C2CCN(C(=O)Nc3ccccc3)CC2)s1	–	–	–	–	–	·
SMILES	tim23-1 inh	SKKanGAS inh	tim10-1 inh	PfHsp90 set2	TIM10 inh	tim23-1 confirm
O=C(CSc1nnc2c(n1)[nH]c1ccccc12)Nc1nncs1	–	–	–	–	–	·
Cc1ccc(Cl)cc1NC(=O)COC(=O)c1ccccc1O	–	–	–	–	–	·
COc1ccccc1[C@H]1C(c2cccc(C)c2)=NN(c2ccccc2)[C@@H]1CO	51.3	·	–	–	–	45.1
Cc1ccc2nc(NC(=O)COC(=O)c3cccnc3)sc2c1	53.0	·	–	·	–	60.1
N#Cc1ccc(NC(=S)NC(=O)C2CCCCC2)cc1	51	·	–	–	–	49
COc1ccc(N2CCN(C(=O)c3ccccc3N(C)S(=O)(=O)c3ccc(C)cc3)CC2)cc1	–	–	–	–	–	·
c1ccc(CNc2cncnc2)cc1	–	–	–	–	–	·
CCc1ccccc1NC(=O)c1ccc(CN2CCC(Cc3ccccc3)CC2)cc1	–	–	–	–	–	·
Cc1c(O)c(CN2CCCC2)cc2c3c(c(=O)oc12)CCC3	53	–	–	–	–	–
CC(=O)c1c(C)[nH]c(C(=O)NCc2cccc(Cl)c2)c1C	–	–	–	–	–	·
O=C(/C(=C/O)N=Nc1ccccc1)c1ccco1	55	–	–	–	–	59
O=C(O)c1ccc(N/N=C/c2ccc(-c3ccc(Br)cc3)o2)cc1	52	?	–	–	–	47
CCOc1cc(NCc2ccccc2)c2ncn(C(C)C)c2c1	63	·	–	–	–	40
COc1ccc(N(C)S(=O)(=O)c2cccc(C(=O)Nc3cccc(C(=O)NC4CC4)c3)c2)cc1	–	·	–	–	–	·
CCc1nc(N2CCN(C(=O)CCl)CC2)c2c3c(sc2n1)CC(C)CC3 (stereo unspecified)	55.4	–	–	–	–	–
Cc1[nH]n(-c2nc(-c3ccccc3)cc(=O)[nH]2)c(=O)c1CCO	87.4	–	–	–	–	–
Cc1ccc(-c2nnc(OCc3cccnc3)c3ccccc23)cc1	53.1	–	–	·	–	54.0
CCOC(=O)c1c(-c2ccc(C)o2)csc1NC(=O)CSc1nnc(C)s1	–	–	–	–	–	·
Cc1cc(O)ccc1N=Cc1c(C(F)(F)F)[nH][nH]c1=O	–	–	–	–	–	·
O=C(NCc1cnn(-c2ccccc2)c1)C1CCC(=O)N(C2CC2)C1 (stereo unspecified)	–	–	–	–	–	·
O=C(COC(=O)/C=C/c1ccc([N+](=O)[O-])cc1)Nc1ccc(F)cc1	–	·	–	–	–	·
CCc1ccc(OCCNc2cc(N3CCNC(C)C3)ccc2[N+](=O)[O-])cc1 (stereo unspecified)	57	·	–	–	–	59
CC1CC(C)CN(C(=O)C(Cc2ccccc2)NC(=O)c2ccccc2)C1 (stereo unspecified)	–	–	–	·	–	·
Oc1ccc(Cl)cc1CNc1cnc2ccccc2c1	62	–	–	–	–	64
COc1cc2c(c(OC)c1OC)C(c1ccccc1C)CC(=O)O2 (stereo unspecified)	55	·	–	–	–	–
SMILES	tim23-1 inh	SKKanGAS inh	tim10-1 inh	PfHsp90 set2	TIM10 inh	tim23-1 confirm
COc1ccc(CNC(=O)CN(C(=O)c2csnn2)c2ccccc2F)cc1	–	–	–	–	–	·
O=C(O)C1CCCCC1C(=O)NCCc1ccc(F)cc1 (stereo unspecified)	–	–	–	–	–	·
CCCCNC(=S)N/N=C/C1=CCC2CC1C2(C)C (stereo unspecified)	52.6	–	–	–	–	–
CCN(CC)c1ccc(NC(=S)NC(=O)C2CCC2)cc1	58	–	–	–	–	–
COc1ccccc1N1CCN(C(=O)CN2C(=O)c3cccc4cccc(c34)C2=O)CC1	–	–	–	–	–	·
COc1ccc(C(=O)Cn2c(C(C)=O)nc3ccccc32)cc1	·	·	·	–	·	·
NC1CCN(c2cccc(Cl)n2)CC1	–	–	–	·	–	·
CCCNC(=S)Nc1cc2oc3ccccc3c2cc1OC	52	–	–	–	–	52
O=C(OCC(=O)N1CCc2ccccc21)c1nc(Cl)ccc1Cl	–	–	–	–	–	·
CCCCCCSC1=C(C#N)C(c2ccccc2)CC(=O)N1 (stereo unspecified)	51	–	–	–	–	46
